Where “and” joins values, the source holds several entries; their conditions need not be identical. Identical values can stand only once. Calls of active or inactive are those of the source. Unless noted, the rule behind the calls is not given here.
Experiment: P. berghei load reduction in hepatocytes – cell-based, HepG2, luciferase luminescence, HepG2 viability, primary screen (AID 624349; in the data active = parasite load remaining mostly below about 12%, no sharp cut-off; inactive = mostly above about 10%;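 note: 100% = mean of DMSO negative control wells on the same plate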)
Conditions: P. berghei liver stage in HepG2, luciferase luminescence, concentration not given here; parasite load remaining: stronger effect = lower value; viability: measured here: HepG2 viability without parasites

| Structure (SMILES) | viability | parasite load remaining |
| --- | --- | --- |
| O=C1NC(=O)c2c1c(-c1ccccc1Cl)cc1[nH]c3ccc(O)cc3c21 | 81% | 32.6% (inactive) |
| N#Cc1cnc2cnc(NCc3cccnc3)cc2c1Nc1ccc(F)c(Cl)c1 | 84.2% | 47.9% (inactive) |
| O=C1Nc2ccc(Br)cc2/C1=C/c1cc2c([nH]1)CCCC2 | 66.2% | 44.1% (inactive) |
| COC1[C@@H](OC)C[C@H](C)[C@@H](OC)C2=CC(=O)C=C(NC(=O)/C(C)=C/C=C\C(OC)[C@@H](OC(N)=O)/C(C)=C/[C@@H]1C)C2=O (some centres undefined) | 84.1% | 25.3% (inactive) |
| O=C1NC(=O)c2c1c1c3ccccc3[nH]c1c1[nH]c3cc(Br)ccc3c21 | 160% | 60.6% (inactive) |
| CNc1cc2c(Nc3cccc(Br)c3)ncnc2cn1 | 157% | 49.2% (inactive) |
| COc1cc2ncn(-c3cc(OCc4ccc(S(C)(=O)=O)cc4)c(C(N)=O)s3)c2cc1OC | 67.4% | 30% (inactive) |
| COc1cc(Nc2ncc3ccn(-c4cccc(CCC#N)c4)c3n2)cc(OC)c1OC | 164% | 50.6% (inactive) |
| O=C1NC(=O)/C(=C/c2ccc3c(c2)OCO3)S1 | 63.8% | 37.6% (inactive) |
| CSc1nc(-c2ccnc(NC(C)c3ccccc3)c2)c(-c2ccc(F)cc2)[nH]1 (centres undefined) | 77.8% | 53.6% (inactive) |
| O=C1Cc2c([nH]c3ccc([N+](=O)[O-])cc23)-c2ccccc2N1 | 128% | 65.2% (inactive) |
| CCOc1cc2ncnc(Nc3cccc(Br)c3)c2cc1OCC | 132% | 50.2% (inactive) |
| Nc1cc(Nc2ccc(S(N)(=O)=O)cc2)ncn1 | 133% | 48.4% (inactive) |
| NC(=O)Nc1sc(-c2ccccc2)cc1C(N)=O | 90.8% | 55.2% (inactive) |
| Cc1cncc2cccc(S(=O)(=O)N3CCCN(C(=O)CN)C[C@H]3C)c12 | 68.1% | 43.2% (inactive) |
| COc1cc2ncnc(Nc3cccc(O)c3)c2cc1OC | 68.3% | 52.5% (inactive) |
| Cc1nc2cc3nc(-c4cccs4)cnc3cc2n1C | 168% | 6.62% (active) |
| Cc1cc(C=C2C(=O)C=CC2=O)cc(C)c1O | 70.7% | 28.7% (inactive) |
| N#C/C(=C(/N)Sc1ccccc1N)c1cccc(C(O)c2ccncc2)c1 (centres undefined) | 70% | 49.2% (inactive) |
| CC[C@H]1OC(=O)[C@H](C)C(=O)[C@H](C)[C@@H](O[C@@H]2O[C@H](C)C[C@H](N(C)C)[C@H]2O)[C@](C)(OC)C[C@@H](C)C(=O)[C@H](C)[C@@H]2N(CCCCn3cnc(-c4cccnc4)c3)C(=O)O[C@@]21C | 63.9% | 32.3% (inactive) |

Experiment: liver-stage malaria parasite load reduction – cell-based, known kinase inhibitor set, luminescence, hepatoma host viability (AID 624392);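 note: infected cells incubated roughly two days before readout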
Conditions: Plasmodium liver stage in hepatoma cells, luciferase luminescence, concentration not given here; liver cell % of control: measured here: host liver cell viability; parasite % of control: stronger effect = lower value

| Structure (SMILES) | parasite % of control | liver cell % of control |
| --- | --- | --- |
| CN(C)CCCNc1ccc(-c2cc(Nc3cccc(Cl)c3)ncn2)cn1 | 108% (inactive) | 94.9% |
| C=CC(=O)Nc1cccc(N2C(=O)N(c3c(Cl)c(OC)cc(OC)c3Cl)Cc3cnc(NCCCCN(CC)CC)nc32)c1 | 107% (inactive) | 104% |
| NS(=O)(=O)c1ccc(-c2ccc(C=C3C(=O)c4ccccc4C3=O)o2)cc1 | 96.4% (inactive) | 102% |
| Cc1ccc(C(=O)Nc2cccc(C(F)(F)F)c2)cc1NC(=O)c1csc(-c2ccncc2)n1 | 76.3% (inactive) | 91.8% |
| Cc1ccc(C(=O)Nc2cccc(C(F)(F)F)c2)cc1Nc1ccccn1 | 54.6% (inactive) | 95% |
| CCN1CCN(Cc2ccc(NC(=O)c3cc(NC(=O)c4cc5cccc(OC)c5o4)cc(OC)c3)cc2C(F)(F)F)CC1 | 89.9% (inactive) | 93.7% |
| CC(C)n1cnc2c(Nc3cccc(Cl)c3)nc(NCCCO)nc21 | 206% (inactive) | 90.1% |
| COc1cc(NC(=O)c2csc(-c3ccncc3)n2)cc(C(=O)Nc2cccc(C(F)(F)F)c2)c1 | 124% (inactive) | 95.7% |
| COc1ccc(CNc2nc(NCc3ccc(OC)cc3)c3ncn(C(C)C)c3n2)cc1 | 168% (inactive) | 107% |
| C=CC(=O)Nc1cccc(Oc2ncnc3[nH]cc(-c4cnc5ccccc5c4)c23)c1 | 112% (inactive) | 100% |
| NC1=NC(=O)C(=Cc2ccc(-c3ccc(S(N)(=O)=O)cc3)o2)S1 | 97.3% (inactive) | 104% |
| O=C1Cc2c([nH]c3ccc([N+](=O)[O-])cc23)-c2ccccc2N1 | 65.2% (inactive) | 82.9% |
| CCN1C(=O)CC(c2ccccc2)N(C2CCCC2)c2nc(Nc3ccc(C(=O)NC4CCN(C)CC4)cc3OC)ncc21 (centres undefined) | 83.8% (inactive) | 94.4% |
| C=CC(=O)Nc1ccc(Oc2nc(Nc3ccc(N4CCN(C)CC4)cc3OC)ncc2Cl)cc1 | 126% (inactive) | 97.7% |
| CCN1CCN(Cc2ccc(NC(=O)c3ccc(C)c(NC(=O)c4nccnc4N)c3)cc2C(F)(F)F)CC1 | 155% (inactive) | 93.8% |
| COc1cc(NC(=O)c2ccno2)cc(C(=O)Nc2cccc(C(F)(F)F)c2)c1 | 70% (inactive) | 96.7% |
| CC(C)C(CO)Nc1nc(Nc2ccc(C(=O)O)c(Cl)c2)c2ncn(C(C)C)c2n1 (centres undefined) | 13.7% (inactive) and 48.9% (inactive) and 114% (inactive) | 52.3% and 72.3% |
| O=C(Nc1cccc(-c2csc(Nc3cccc(C(F)(F)F)c3)n2)c1)c1ccccc1 | 68.7% (inactive) | 97.7% |
| C=CC(=O)N1CCN(Cc2ccc(C(=O)Nc3ncc(Sc4cc(C(=O)N5CCN(C(C)=O)CC5)c(OC)cc4C)s3)cc2)CC1 | 597% (inactive) | 92.4% |
| Nc1cc(Nc2ccc(S(N)(=O)=O)cc2)ncn1 | 145% (inactive) | 97.7% |
| NC(=O)Nc1sc(-c2ccccc2)cc1C(N)=O | 316% (inactive) | 111% |
| Cc1ccc(C(=O)Nc2cccc(C(F)(F)F)c2)cc1Nc1ncnc2nc[nH]c12 | 64.6% (inactive) | 108% |
